Screening results (PubChem)
Only some compounds are listed: those with a hit (about 5.1% of all), similar ones and a draw of the others.
Cl transport mod: modulates chloride dependent transport by human KCC2 | Q9H2X9 | KCC2 cells, thallium flux FluoZin-2 fluorescence | B-score of Tl+ flux slope (higher = more flux/activation; lower = inhibition) at 10 µM | 190,000 tested, 2.2% active | AID 1456;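 active = thallium flux slope and its plate-corrected score both differing from the plate sample mean at a set confidence after two filtering rounds, in either direction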;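 also: slope of fluorescence scaled to starting intensity during 10 to 20 s after thallium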
Target sequence (Q9H2X9 whole entry, looked up): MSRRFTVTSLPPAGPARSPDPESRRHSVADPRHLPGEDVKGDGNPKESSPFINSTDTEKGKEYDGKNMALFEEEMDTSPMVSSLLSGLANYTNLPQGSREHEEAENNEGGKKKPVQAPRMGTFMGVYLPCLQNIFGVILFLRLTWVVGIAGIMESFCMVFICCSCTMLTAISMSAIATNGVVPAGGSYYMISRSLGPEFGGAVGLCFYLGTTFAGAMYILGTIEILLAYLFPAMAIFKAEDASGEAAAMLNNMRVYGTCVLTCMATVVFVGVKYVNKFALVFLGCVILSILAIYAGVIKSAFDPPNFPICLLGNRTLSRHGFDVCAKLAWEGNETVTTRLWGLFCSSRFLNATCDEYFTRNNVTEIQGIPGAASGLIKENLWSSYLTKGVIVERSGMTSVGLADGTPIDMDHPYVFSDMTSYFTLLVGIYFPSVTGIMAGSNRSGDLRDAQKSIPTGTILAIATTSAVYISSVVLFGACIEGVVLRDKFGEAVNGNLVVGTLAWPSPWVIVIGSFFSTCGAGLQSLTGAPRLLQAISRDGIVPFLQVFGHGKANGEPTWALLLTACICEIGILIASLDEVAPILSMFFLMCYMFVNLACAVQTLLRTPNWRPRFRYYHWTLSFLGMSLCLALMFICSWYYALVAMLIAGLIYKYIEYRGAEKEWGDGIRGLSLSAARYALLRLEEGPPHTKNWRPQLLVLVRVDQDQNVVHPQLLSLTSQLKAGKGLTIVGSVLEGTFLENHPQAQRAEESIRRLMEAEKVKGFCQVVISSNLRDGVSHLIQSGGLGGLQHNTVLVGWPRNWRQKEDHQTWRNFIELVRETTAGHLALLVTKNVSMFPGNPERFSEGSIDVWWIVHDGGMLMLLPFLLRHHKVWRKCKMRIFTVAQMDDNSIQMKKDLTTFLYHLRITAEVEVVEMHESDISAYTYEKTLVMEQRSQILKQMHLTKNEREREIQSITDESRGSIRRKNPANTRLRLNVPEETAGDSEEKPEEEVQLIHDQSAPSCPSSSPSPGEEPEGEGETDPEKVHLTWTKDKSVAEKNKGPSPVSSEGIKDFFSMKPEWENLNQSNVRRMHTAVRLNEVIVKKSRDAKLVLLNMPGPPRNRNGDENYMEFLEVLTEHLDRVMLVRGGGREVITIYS
S1P4 ag: human S1P4 receptor agonism | S1P4-expressing cell line, agonist reporter assay | activation, % at 4.98 µM | 220,000 tested, 0.35% active | AID 1509; in the data active = activation above about 11%;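 also: 0% = DMSO vehicle and 100% = reference agonist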
S1P4 antag: antagonists of human S1P4 receptor | 220,000 tested, 0.26% active | inhibition, % at 4.98 µM | O95977 | S1P4-expressing cells, antagonist mode, reporter read-out | AID 1510; in the data active = inhibition above about 29%;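 also: 0% = wells stimulated with agonist and 100% = vehicle wells without agonist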
RAM inhibit: yeast RAM network inhibition; S. cerevisiae dse1pr::URA3 reporter, 5-FOA growth OD615, 2 d; analog-sensitive cbk1-as2 kinase mutant strain; inhibition, % at 50 µM; 190,000 tested, 1.8% active; AID 868;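 active = inhibition above a set limit, 3 SD over mean compound inhibition, cut at about 8.4% in these data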;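 also: 0% = DMSO-only wells with no growth and 100% = 10 µM 1-NA-PP1 full growth; inhibition rescues growth on 5-FOA so higher OD means more RAM inhibition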
ROMK mod: modulates human ROMK potassium channel activity. B-score at 10 µM. P48048. 130,000 tested, 2% active. Tet-inducible ROMK, thallium flux fluorescence; actives lie on both sides;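 active = signal ratio slope over the read window, or its plate-corrected B-score, at least 3 SD from the plate mean, either direction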;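 also: B-score of the F/F0 ratio slope over 7 to 12 s after thallium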
S1P3 antag: S1P3 (human) receptor antagonism; CHO S1P3 NFAT-BLA reporter, FRET fluorescence, antagonist mode; inhibition, % at 4.98 µM; 170,000 tested, 0.27% active; AID 485;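 active = inhibition above the plate cutoff, the mean inhibition of test wells on that plate plus 3 SD, cut at about 28% in these data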;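 also: cells challenged with S1P at its EC80 of 0.8 µM; blue over green emission ratio from cleaved BLA substrate after 4 h stimulation; 0% = S1P-stimulated wells and 100% = unstimulated DMSO-only wells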
KCC2 secondary: KCC2 (human) modulation, secondary assay; shares compounds with Cl transport mod; HEK293-KCC2, thallium flux, FluoZin2 fluorescence; hits give high values; normalised thallium flux (F/F0 slope) at 10 µM; 3,700 tested, 15% active;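 active = thallium flux slope above the same plate's solvent-only control mean plus 3 SD; inconclusive = the two replicate wells disagree; inactive = no significant difference from solvent-only control wells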
KCC2 bumet counter: thallium flux despite bumetanide block in KCC2 cells, secondary assay 3 | shares compounds with Cl transport mod | HEK293-KCC2 + bumetanide/ouabain, thallium flux FluoZin2; hits give high values | normalized thallium flux at 10 µM | 3,700 tested, 49% active | AID 1714;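 active = thallium entry rate above the same plate's blocked-transporter control wells by more than 3 SD; inconclusive = the two repeat wells disagree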;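 also: raw slope of fluorescence over initial fluorescence between 10 and 20 s after thallium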
KCC2 secondary2: confirmation of human KCC2 transport modulators. shares compounds with Cl transport mod. HEK293-KCC2, thallium flux FluoZin2 fluorescence; actives lie on both sides; F/F0 rise rate, 10–20 s post-thallium. normalized thallium flux at 10 µM. 3,700 tested, 23% active;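 active = thallium flux slope more than 3 SD above or below the plate's solvent-only control mean, mostly below; inconclusive = the two repeat wells disagreed; inactive = no significant shift from solvent-only controls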;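 also: raw slope with 0.1% DMSO as baseline and bumetanide as block control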
HEK counter1: acts in parental HEK cells, KCC2 counter-screen; shares compounds with Cl transport mod; HEK293 parental cells, thallium flux FluoZin2, ouabain; baseline-ratio fluorescence slope, 10–20 s after thallium; 3,700 tested, 46% active; thallium flux rate (normalised fluorescence) at 10 µM;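 active = thallium flux rate significantly above the same plate's solvent-only control wells, beyond their mean plus 3 SD; inconclusive = the two replicate wells gave conflicting results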
KCC2 retest ouab: KCC2 (human) modulation, ouabain retest; shares compounds with Cl transport mod; HEK293-KCC2, thallium flux FluoZin2 fluorescence; bidirectional: low = inhibitor, high = activator; raw Tl+ flux slope (below DMSO = inhibition, above = activation) at 10 µM; 3,700 tested, 48% active; AID 1717;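 active = thallium flux slope beyond 3 SD from same-plate DMSO control mean in most replicates, usually higher, sometimes lower; inconclusive = repeat tests gave conflicting results; inactive = no significant difference from controls in most replicates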;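 also: slope of initial-normalized fluorescence between seconds 10 and 20 after thallium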
HEK counter2: counter-screen for KCC2 modulators: effect in parental HEK293 cells. 3,700 tested, 33% active. shares compounds with Cl transport mod. thallium flux FluoZin-2 fluorescence slope. thallium flux slope at 10 µM. AID 1718;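 active = thallium flux slope above the same plate's solvent-control mean plus 3 SD in both duplicate wells; inconclusive = duplicate wells that disagreed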;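 also: run without ouabain in cells lacking the KCC2 cotransporter; slope of fluorescence scaled to its starting value between 10 and 20 s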
An asterisk follows results filed as active; ? = inconclusive; . = not tested or not shown.

SMILES	Cl transport mod	S1P4 ag	S1P4 antag	RAM inhibit	ROMK mod	S1P3 antag	KCC2 secondary	KCC2 bumet counter	KCC2 secondary2	HEK counter1	KCC2 retest ouab	HEK counter2
CCOc1ccc2c(c1)c(N=NC(=N)N)c(O)n2C	0.27	2	-15	1	.	-15	.	.	.	.	.	.
S=c1[nH]nc(-c2ccc3ccccc3n2)n1-c1ccc(Cl)cc1	14*	2	-4	5	.	-5	0.0069	0.032*	0.043*	0.029*	0.037*	0.026*
Cc1cccc(NC(=O)CSc2nnc(CSc3nc(C)cc(C)n3)n2Cc2ccco2)c1	.	2	4	1	-2.2	-15	0.0066	0.0041	0.03	?	0.016	0.0093
COc1ccccc1C(=O)OCc1c(F)cccc1Cl	-0.59	-1	-3	0	.	.	.	.	.	.	.	.
C=CCNC(=O)C1CCN(c2cnccn2)CC1	0.38	1	-1	1	-0.013	-18	.	.	.	.	.	.
O=C(CONS(=O)(=O)c1ccc(Cl)cc1)NCCNc1ncc(C(F)(F)F)cc1Cl	-0.89	1	7	7	1.3	-10	.	.	.	.	.	.
Cn1c(SCC(=O)NCc2ccccc2)nc2ccccc21	-0.62	-1	-3	0	-0.47	.	?	0.0041	0.03	0.0074	0.019	0.0098
Cc1ccccc1-n1c(-c2csc3ccccc23)n[nH]c1=S	15*	0	-11	2	0.073	-7	0.016*	0.045*	0.031	0.015*	0.043*	?
CCN(CC)C(=O)CSc1nc2sc3c(c2c(=O)n1-c1ccc(C)cc1)CC(C)(C)SC3	-0.39	1	-11	3	1.3	.	.	.	.	.	.	.
O=C(NCc1ccco1)c1cc(-c2ccc3c(c2)OCO3)on1	.	2	-2	1	0.21	18	.	.	.	.	.	.
COC(=O)c1ccccc1NC(=O)CSc1nc(C)cc(C)n1	0.055	-2	12	0	0.38	9	.	.	.	.	.	.
O=C(NCc1ccccc1C(F)(F)F)C1CC(c2cccc(F)c2)=NO1 (stereo unspecified)	-2.7*	.	.	.	.	.	0.0074	0.0046	0.027	0.0069	0.018	0.0089
N#Cc1c(NC(=O)c2ccccc2Cl)n(Cc2ccccc2)c2nc3ccccc3nc12	-4.6*	3	9	3	.	0	0.0076	0.0062	0.029	0.0051*	0.014*	0.009
O=C(COC(=O)c1cc([N+](=O)[O-])ccc1NCCO)c1ccccc1	-3.2*	3	-5	3	-0.59	-11	0.0072	?	0.023*	0.0075	?	0.01
CC(C)(CCl)C(=O)Nc1ccc(OC(F)(F)F)cc1	0.78	1	-5	-2	.	-10	.	.	.	.	.	.
CCOc1ccc(S(=O)(=O)N/N=C2/CC(c3ccccc3)Oc3ccccc32)cc1 (stereo unspecified)	0.61	4	19	1	0.46	.	.	.	.	.	.	.
C=CCNC(=S)NC(=O)c1csc([N+](=O)[O-])c1	5.9*	0	-1	.	.	-4	0.0092	0.02*	0.03	0.0097*	?	0.0097
Cc1cc(C)c2nc(-c3ccccn3)cc(C(=O)NCc3ccc(S(N)(=O)=O)cc3)c2c1	0.7	3	-7	0	1	-9	.	.	.	.	.	.
CCOc1ccc(-c2nc(C#N)c(N3CCN(Cc4ccccc4)CC3)o2)cc1	-4.3*	-3	-1	1	.	-12	0.0078	0.0066	0.027	0.0071	0.023*	0.01
CNC(=O)C1CC(=O)N(Cc2ccccc2)C(=Nc2ccc(OC)cc2)S1 (stereo unspecified)	.	0	-10	2	0.16	.	?	0.0045	0.029	0.0075	0.019	0.01
CCSC(=S)c1c(C)[nH]n(-c2ccccc2)c1=O	101*	-2	7	.	.	5	0.046*	0.1*	0.04	0.061*	0.067*	0.028*
O=C(O)CNC(=S)N(Cc1ccccc1)Cc1ccccc1F	-2.6	0	-7	1	0.53	-6	.	.	.	.	.	.
CCOc1ccc(NC(=S)NNC(=O)c2cc(Br)ccc2Cl)cc1	8.5*	1	1	1	-0.032	-15	0.0096	0.041*	0.034	?	0.034*	0.013
CC(=O)Nc1ccc(N=Nc2c(C)[nH]n(C(N)=S)c2=O)cc1	0.12	-1	-18	1	-0.55	-3	.	.	.	.	.	.
S=c1[nH]nc(CCc2ccc(Cl)cc2)o1	-7.8*	-1	-6	-2	.	-5	0.01	0.007	0.023*	0.0074	0.04*	0.01
SMILES	Cl transport mod	S1P4 ag	S1P4 antag	RAM inhibit	ROMK mod	S1P3 antag	KCC2 secondary	KCC2 bumet counter	KCC2 secondary2	HEK counter1	KCC2 retest ouab	HEK counter2
Cc1ccc2nc(NC3=NC(CC(=O)O)C(=O)N3)nc(C)c2c1 (stereo unspecified)	-0.5	0	-21	0	1	-8	.	.	.	.	.	.
O=C(N/N=C/c1ccccn1)c1sc2ccccc2c1Cl	153*	1	8	.	.	5	0.0091*	0.11*	0.054*	0.1*	0.089*	0.082*
N#Cc1cc2c([nH]c1=S)CCCCCC2	6.4*	-1	-6	2	.	5	0.013*	0.022*	0.03	0.013*	?	?
Cc1ccc2c(Cl)cc(Cl)c(OCC(=O)Nc3cccc(S(=O)(=O)N(C)C)c3)c2n1	7.9*	2	0	2	.	-1	0.01	0.019*	0.034	0.014*	0.03*	?
Cc1cc(C)c(OCC(O)CN2CCN(c3ccccn3)CC2)c(C)c1 (stereo unspecified)	-1.5	5	-20	0	0.26	-17	.	.	.	.	.	.
COc1ccc(N(CC(=O)NCc2ccncc2)S(=O)(=O)c2ccccc2[N+](=O)[O-])c(OC)c1	0.019	1	-7	1	0.083	4	.	.	.	.	.	.
COc1ccc2c(c1)c(CC(=O)Nc1cccc(S(N)(=O)=O)c1)c(C)n2C(=O)c1ccc(Cl)cc1	0.23	0	-7	.	.	5	.	.	.	.	.	.
CC1CCCCN1C(=O)Cn1cc(C=O)c2ccccc21 (stereo unspecified)	0.4	0	-10	0	-1.1	2	.	.	.	.	.	.
C=C/C(C)=C/CC1C(=C)CCC2C(C)(C(=O)O)CCCC12C (stereo unspecified)	2.3*	.	.	.	.	.	0.0068	0.0092*	0.031	0.012*	?	0.014*
